Targets with a hit are over-represented here; the source holds about 7,900 in all. About 0.6% of all pairs of compound and target were hits.
What was measured:
Experiment in all cases: log2 fold change, soluble protein after heating vs DMSO (PISA); higher = thermal stabilisation; K562 cells, 10 uM, 30 min; active = over 0.2 and 3.5 SD of the protein, either way, in both replicates (recomputed)
[1] = compound: NC(=O)Nc1cc(-c2cccc(F)c2)sc1C(=O)N[C@H]1CCCNC1
Summary of the method: (§1)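 Aliquots of K562 cells (2×10^6 cells/mL) treated with 10 μM compound for 30 min were heated for 3 min over 48°C-58°C. After pooling and extraction in PBS with 0.5% NP-40 at 4°C, soluble protein from a 21,000xg, 90 min spin was quantified by TMTpro 16plex LC-MS/MS with channel sums equalised. Thermal stability is expressed against control samples, from duplicates, as a log2 fold change.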

[2] = compound: NC(=O)c1cnc(N[C@@H]2CCCC[C@@H]2N)nc1Nc1cccc(-n2nccn2)c1
Summary of the method: as §1

[3] = compound: NC1(c2ccc(-c3nc4ccn5c(=O)[nH]nc5c4cc3-c3ccccc3)cc2)CCC1
Summary of the method: as §1

[4] = compound: NCC(=O)Nc1ccc(-n2nc(C(F)(F)F)cc2-c2ccc3c(ccc4ccccc43)c2)cc1
Summary of the method: as §1

entinostat = compound: Nc1ccccc1NC(=O)c1ccc(CNC(=O)OCc2cccnc2)cc1 [entinostat]
Summary of the method: as §1

vorinostat = compound: O=C(CCCCCCC(=O)Nc1ccccc1)NO [vorinostat]
Summary of the method: as §1

citarinostat = compound: O=C(CCCCCCNC(=O)c1cnc(N(c2ccccc2)c2ccccc2Cl)nc1)NO [citarinostat]
Summary of the method: as §1

silmitasertib = compound: O=C(O)c1ccc2c(c1)nc(Nc1cccc(Cl)c1)c1ccncc12 [silmitasertib]
Summary of the method: as §1

[5] = compound: O=C1NC(=O)C(c2cnc3ccccn23)=C1c1cn2c3c(cc(F)cc13)CN(C(=O)N1CCCCC1)CC2
Summary of the method: as §1

[6] = compound: c1cc(OCCN2CCCCC2)cc(-c2n[nH]c3ccc(-c4nnc[nH]4)cc23)c1
Summary of the method: as §1

entospletinib = compound: c1cn2cc(-c3ccc4cn[nH]c4c3)nc(Nc3ccc(N4CCOCC4)cc3)c2n1 [entospletinib]
Summary of the method: as §1

Measured: log2 fold change

LGALS8 isoform 2 (UniProt O00214)
inactive: [1] -0.053 | [2] -0.096 | [3] 0.179 | [4] 0.055 | entinostat 0.091 | vorinostat 0.078 | citarinostat 0.051 | silmitasertib 0.147 | [5] 0.121 | [6] -0.129 | entospletinib 0.101

KIF21A isoform 4 (UniProt Q7Z4S6)
inactive: [1] -0.068 | [2] 0.055 | [3] -0.049 | [4] -0.093 | entinostat 0.01 | vorinostat 0.012 | citarinostat 0.002 | silmitasertib 0.033 | [5] 0.213 | [6] -0.087 | entospletinib 0.018

MFN1 (UniProt Q8IWA4)
inactive: [1] -0.072 | [2] -0.171 | [3] -0.01 | [4] -0.224 | entinostat 0.034 | vorinostat 0.021 | citarinostat 0.034 | silmitasertib 0.102 | [5] -0.009 | [6] 0.02 | entospletinib -0.028

IMMT isoform 4 (UniProt Q16891)
UniProt Q16891, sequence (Q16891 whole entry, looked up): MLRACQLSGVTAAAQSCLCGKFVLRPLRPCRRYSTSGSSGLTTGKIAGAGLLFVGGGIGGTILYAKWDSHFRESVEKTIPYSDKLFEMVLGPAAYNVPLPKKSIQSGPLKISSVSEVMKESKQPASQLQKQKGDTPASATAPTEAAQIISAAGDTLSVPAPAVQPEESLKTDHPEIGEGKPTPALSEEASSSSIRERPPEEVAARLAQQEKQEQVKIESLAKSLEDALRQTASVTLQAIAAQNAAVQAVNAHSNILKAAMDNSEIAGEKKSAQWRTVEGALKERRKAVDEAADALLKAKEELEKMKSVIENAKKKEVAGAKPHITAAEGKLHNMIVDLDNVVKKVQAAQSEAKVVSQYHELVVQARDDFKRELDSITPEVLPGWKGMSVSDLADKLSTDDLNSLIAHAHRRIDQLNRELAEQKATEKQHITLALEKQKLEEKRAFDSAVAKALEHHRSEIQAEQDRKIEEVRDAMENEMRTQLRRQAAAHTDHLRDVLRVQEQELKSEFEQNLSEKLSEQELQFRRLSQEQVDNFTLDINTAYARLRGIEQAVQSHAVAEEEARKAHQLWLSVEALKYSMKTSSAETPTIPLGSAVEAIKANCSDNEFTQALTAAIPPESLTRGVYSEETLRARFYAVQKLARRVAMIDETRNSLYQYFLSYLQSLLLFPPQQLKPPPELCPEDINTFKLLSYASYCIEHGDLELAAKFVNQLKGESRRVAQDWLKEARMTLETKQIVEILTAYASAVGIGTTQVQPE
inactive: [1] -0.022 | [2] -0.083 | [3] -0.132 | [4] -0.056 | entinostat 0.021 | vorinostat 0.008 | citarinostat 0.007 | silmitasertib -0.038 | [5] -0.031 | [6] -0.035 | entospletinib -0.011

MGST3 (UniProt O14880)
UniProt O14880, sequence (O14880 whole entry, looked up): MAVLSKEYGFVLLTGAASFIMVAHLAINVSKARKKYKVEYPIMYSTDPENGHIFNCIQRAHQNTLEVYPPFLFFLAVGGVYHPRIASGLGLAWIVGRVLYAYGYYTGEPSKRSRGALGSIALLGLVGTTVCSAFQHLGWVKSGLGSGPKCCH
inactive: [1] -0.04 | [2] -0.07 | [3] 0.076 | [4] 0.009 | entinostat -0.047 | vorinostat -0.043 | citarinostat -0.005 | silmitasertib -0.011 | [5] -0.025 | [6] -0.056 | entospletinib 0.054

MIA2 (UniProt Q96PC5)
inactive: [1] 0.03 | [2] -0.03 | [3] 0.06 | [4] -0.032 | entinostat -0.009 | vorinostat 0.009 | citarinostat 0.059 | silmitasertib 0.083 | [5] -0.045 | [6] -0.058 | entospletinib -0.012

MAPRE3 (UniProt Q9UPY8)
inactive: [1] -0.002 | [2] -0.053 | [3] -0.112 | [4] -0.052 | entinostat 0.066 | vorinostat 0.002 | citarinostat 0.049 | silmitasertib 0.004 | [5] -0.087 | [6] -0.04 | entospletinib -0.041

LRBA (UniProt P50851)
inactive: [1] 0.002 | [2] -0.058 | [3] -0.146 | [4] -0.039 | entinostat 0.016 | vorinostat 0.049 | citarinostat 0.034 | silmitasertib 0.033 | [5] -0.025 | [6] -0.026 | entospletinib -0.002

MIEF1 (UniProt L0R8F8)
inactive: [1] 0.085 | [2] 0.094 | [3] 0.047 | [4] 0.002 | entinostat 0.007 | vorinostat -0.012 | citarinostat 0.039 | silmitasertib -0.021 | [5] -0.063 | [6] -0.056 | entospletinib 0.023

LNPK (UniProt Q9C0E8)
UniProt Q9C0E8, sequence (Q9C0E8 whole entry, looked up): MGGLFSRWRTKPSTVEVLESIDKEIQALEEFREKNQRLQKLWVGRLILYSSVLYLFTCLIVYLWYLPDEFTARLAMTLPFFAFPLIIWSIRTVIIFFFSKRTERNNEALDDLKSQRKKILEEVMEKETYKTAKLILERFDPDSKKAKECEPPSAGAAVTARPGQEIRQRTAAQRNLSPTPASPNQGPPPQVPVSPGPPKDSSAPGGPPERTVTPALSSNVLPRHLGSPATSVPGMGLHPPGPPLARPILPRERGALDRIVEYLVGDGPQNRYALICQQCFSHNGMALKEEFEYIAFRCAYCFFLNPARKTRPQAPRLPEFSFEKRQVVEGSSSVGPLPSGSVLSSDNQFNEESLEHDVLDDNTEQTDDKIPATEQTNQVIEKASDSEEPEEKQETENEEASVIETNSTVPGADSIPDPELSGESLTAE
inactive: [1] 0.011 | [2] 0.01 | [3] 0.009 | [4] 0.014 | entinostat -0.013 | vorinostat -0.006 | citarinostat 0.002 | silmitasertib 0.072 | [5] -0.051 | [6] -0.006 | entospletinib 0.01

LSR (UniProt Q86X29)
UniProt Q86X29, sequence (Q86X29 whole entry, looked up): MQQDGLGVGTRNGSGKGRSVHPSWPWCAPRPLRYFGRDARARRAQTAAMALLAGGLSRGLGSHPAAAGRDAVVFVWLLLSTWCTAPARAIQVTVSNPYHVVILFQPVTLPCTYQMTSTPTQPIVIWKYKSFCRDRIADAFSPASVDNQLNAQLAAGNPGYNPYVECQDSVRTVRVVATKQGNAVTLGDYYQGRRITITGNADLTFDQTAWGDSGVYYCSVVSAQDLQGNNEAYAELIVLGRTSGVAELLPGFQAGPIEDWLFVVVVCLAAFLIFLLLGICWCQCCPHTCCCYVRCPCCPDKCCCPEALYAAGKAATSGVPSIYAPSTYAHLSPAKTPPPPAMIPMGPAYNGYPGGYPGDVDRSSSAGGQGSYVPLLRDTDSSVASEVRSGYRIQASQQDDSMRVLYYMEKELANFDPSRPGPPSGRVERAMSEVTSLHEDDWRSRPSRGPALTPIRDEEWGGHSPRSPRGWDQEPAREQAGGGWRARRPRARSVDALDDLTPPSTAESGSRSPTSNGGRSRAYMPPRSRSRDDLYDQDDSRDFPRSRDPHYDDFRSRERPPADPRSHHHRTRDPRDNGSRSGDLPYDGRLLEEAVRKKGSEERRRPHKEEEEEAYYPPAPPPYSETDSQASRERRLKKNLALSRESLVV
inactive: [1] -0.135 | [2] 0.066 | [3] 0.066 | [4] 0.039 | entinostat -0.054 | vorinostat -0.027 | citarinostat 0.006 | silmitasertib -0.036 | [5] 0.03 | [6] -0.012 | entospletinib -0.006

INTS7 (UniProt Q9NVH2)
inactive: [1] -0.076 | [2] 0.037 | [3] 0.001 | [4] -0.045 | entinostat -0.095 | vorinostat 0.049 | citarinostat -0.007 | silmitasertib 0.055 | [5] 0.092 | [6] 0.01 | entospletinib -0.005

LIAS (UniProt O43766)
inactive: [1] -0.079 | [2] 0.014 | [3] -0.035 | [4] -0.016 | entinostat -0.047 | vorinostat -0.17 | citarinostat -0.093 | silmitasertib 0.026 | [5] 0.062 | [6] -0.022 | entospletinib 0.113

LRRFIP1 (UniProt Q32MZ4)
UniProt Q32MZ4, sequence (Q32MZ4 whole entry, looked up): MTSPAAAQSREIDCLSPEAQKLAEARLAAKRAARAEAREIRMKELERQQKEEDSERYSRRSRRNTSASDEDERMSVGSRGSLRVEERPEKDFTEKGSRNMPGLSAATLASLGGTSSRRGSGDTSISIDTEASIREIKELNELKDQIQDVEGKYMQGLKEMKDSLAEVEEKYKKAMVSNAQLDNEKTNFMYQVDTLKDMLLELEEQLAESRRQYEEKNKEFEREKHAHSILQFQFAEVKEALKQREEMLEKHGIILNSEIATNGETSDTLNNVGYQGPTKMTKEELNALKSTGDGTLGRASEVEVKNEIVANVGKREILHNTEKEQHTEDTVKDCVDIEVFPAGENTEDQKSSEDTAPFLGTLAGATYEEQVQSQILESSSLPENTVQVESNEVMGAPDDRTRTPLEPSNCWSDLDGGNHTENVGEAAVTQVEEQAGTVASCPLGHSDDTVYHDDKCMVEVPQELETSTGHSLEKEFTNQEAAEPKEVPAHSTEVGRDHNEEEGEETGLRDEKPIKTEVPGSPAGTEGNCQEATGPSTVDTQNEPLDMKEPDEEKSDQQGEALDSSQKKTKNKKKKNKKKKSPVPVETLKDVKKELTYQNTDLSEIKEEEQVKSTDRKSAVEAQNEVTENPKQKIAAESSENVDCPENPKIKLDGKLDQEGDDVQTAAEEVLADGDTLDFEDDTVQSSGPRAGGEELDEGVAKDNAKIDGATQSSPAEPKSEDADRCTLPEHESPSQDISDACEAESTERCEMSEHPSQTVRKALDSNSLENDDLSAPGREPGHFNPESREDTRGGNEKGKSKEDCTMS
inactive: [1] -0.027 | [2] 0.015 | [3] 0.056 | [4] 0.024 | entinostat -0.042 | vorinostat -0.079 | citarinostat -0.007 | silmitasertib 0.049 | [5] 0.01 | [6] -0.013 | entospletinib 0.004

LIMA1 isoform 4 (UniProt Q9UHB6)
inactive: [1] 0.062 | [2] -0.045 | [3] 0.081 | [4] 0.006 | entinostat 0.004 | vorinostat 0.067 | citarinostat -0.024 | silmitasertib -0.006 | [5] -0.073 | [6] -0.012 | entospletinib -0.119

MAP4 (UniProt E7EVA0)
inactive: [1] 0.162 | [2] 0.165 | [3] 0.144 | [4] 0.105 | entinostat -0.096 | vorinostat -0.018 | citarinostat -0.164 | silmitasertib 0.003 | [5] 0.106 | [6] -0.075 | entospletinib -0.007

IPO7 (UniProt O95373)
UniProt O95373, sequence (O95373 whole entry, looked up): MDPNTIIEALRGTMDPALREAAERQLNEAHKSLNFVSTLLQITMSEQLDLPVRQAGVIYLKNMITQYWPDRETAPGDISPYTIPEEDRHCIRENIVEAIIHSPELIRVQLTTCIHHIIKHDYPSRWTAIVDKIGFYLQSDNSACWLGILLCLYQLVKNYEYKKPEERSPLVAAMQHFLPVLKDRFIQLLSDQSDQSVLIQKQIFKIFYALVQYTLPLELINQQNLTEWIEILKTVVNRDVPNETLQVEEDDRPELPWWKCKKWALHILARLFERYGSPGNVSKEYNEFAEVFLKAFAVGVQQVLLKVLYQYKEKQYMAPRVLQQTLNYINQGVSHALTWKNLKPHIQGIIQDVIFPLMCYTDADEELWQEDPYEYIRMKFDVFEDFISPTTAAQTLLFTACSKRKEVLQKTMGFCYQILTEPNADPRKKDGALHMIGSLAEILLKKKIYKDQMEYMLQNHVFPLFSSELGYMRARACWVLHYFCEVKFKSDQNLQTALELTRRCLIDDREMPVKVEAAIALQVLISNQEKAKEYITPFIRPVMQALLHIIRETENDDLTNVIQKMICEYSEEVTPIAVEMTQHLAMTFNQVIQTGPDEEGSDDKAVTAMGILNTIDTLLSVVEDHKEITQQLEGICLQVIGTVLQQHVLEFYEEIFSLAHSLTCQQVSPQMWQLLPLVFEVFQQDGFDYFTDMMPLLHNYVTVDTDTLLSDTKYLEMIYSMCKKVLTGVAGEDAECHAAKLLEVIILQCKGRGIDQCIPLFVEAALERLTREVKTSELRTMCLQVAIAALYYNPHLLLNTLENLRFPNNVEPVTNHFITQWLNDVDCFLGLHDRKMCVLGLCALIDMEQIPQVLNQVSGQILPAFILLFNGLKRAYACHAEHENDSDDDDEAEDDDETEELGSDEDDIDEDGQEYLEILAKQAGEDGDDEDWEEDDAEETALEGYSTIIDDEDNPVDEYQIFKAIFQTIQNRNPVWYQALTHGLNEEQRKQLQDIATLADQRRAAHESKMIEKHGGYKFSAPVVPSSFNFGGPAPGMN
inactive: [1] 0.024 | [2] -0.099 | [3] -0.145 | [4] -0.069 | entinostat 0.036 | vorinostat 0.055 | citarinostat 0.056 | silmitasertib 0.015 | [5] -0.004 | [6] -0.09 | entospletinib 0.027

MAP4K5 (UniProt Q9Y4K4)
UniProt Q9Y4K4, sequence (Q9Y4K4 whole entry, looked up): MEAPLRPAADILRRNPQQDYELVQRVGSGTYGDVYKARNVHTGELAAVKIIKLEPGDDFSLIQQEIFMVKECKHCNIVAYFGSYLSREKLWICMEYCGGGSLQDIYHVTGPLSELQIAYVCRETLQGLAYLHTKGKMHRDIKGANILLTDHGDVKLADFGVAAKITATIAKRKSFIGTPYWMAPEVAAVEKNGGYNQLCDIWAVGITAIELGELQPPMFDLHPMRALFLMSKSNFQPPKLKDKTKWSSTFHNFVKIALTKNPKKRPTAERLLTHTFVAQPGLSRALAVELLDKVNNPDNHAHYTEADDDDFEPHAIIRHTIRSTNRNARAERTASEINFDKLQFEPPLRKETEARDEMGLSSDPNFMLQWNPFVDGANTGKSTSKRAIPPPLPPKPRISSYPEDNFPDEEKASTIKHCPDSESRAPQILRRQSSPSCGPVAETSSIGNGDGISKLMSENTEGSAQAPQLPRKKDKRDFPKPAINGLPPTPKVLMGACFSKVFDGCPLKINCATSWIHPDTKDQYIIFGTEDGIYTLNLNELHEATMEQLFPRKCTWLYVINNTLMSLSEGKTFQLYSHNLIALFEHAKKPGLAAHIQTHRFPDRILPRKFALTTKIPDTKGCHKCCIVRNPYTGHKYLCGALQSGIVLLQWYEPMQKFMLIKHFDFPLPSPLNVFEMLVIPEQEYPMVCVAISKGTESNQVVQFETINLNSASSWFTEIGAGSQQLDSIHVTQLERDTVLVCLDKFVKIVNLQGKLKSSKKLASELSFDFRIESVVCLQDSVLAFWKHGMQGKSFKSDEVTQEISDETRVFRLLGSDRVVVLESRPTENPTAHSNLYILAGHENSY
inactive: [1] 0.217 | [2] 0 | [3] -0.002 | [4] -0.097 | entinostat -0.012 | vorinostat 0.074 | citarinostat 0.02 | silmitasertib -0.09 | [5] 0.073 | [6] 0.026 | entospletinib -0.065

MAP2K1 (UniProt Q02750)
inactive: [1] -0.028 | [2] -0.062 | [3] -0.011 | [4] -0.027 | entinostat -0.004 | vorinostat 0.035 | citarinostat 0.022 | silmitasertib -0.064 | [5] -0.061 | [6] -0.035 | entospletinib -0.026

MAGEA9 (UniProt P43362)
UniProt P43362, sequence (P43362 whole entry, looked up): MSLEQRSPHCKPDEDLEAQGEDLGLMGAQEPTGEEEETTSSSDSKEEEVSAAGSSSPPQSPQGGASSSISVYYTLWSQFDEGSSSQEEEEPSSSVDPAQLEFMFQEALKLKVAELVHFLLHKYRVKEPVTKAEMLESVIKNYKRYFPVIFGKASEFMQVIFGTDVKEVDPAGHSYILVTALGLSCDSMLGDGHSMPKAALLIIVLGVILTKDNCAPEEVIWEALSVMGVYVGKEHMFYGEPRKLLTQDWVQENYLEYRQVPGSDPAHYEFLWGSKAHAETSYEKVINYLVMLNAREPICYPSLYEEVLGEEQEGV
inactive: [1] -0.017 | [2] -0.027 | [3] -0.243 | [4] 0.033 | entinostat 0 | vorinostat 0.132 | citarinostat 0.013 | silmitasertib 0.052 | [5] -0.079 | [6] -0.106 | entospletinib 0.083

MAPK12 (UniProt P53778)
inactive: [1] -0.076 | [2] -0.095 | [3] -0.09 | [4] 0.014 | entinostat 0.012 | vorinostat 0.08 | citarinostat 0.046 | silmitasertib -0.006 | [6] 0.018 | entospletinib 0.02
active: [5] 0.348

MFSD1 isoform 6 (UniProt Q9H3U5)
inactive: [1] 0.02 | [2] -0.066 | [4] -0.098 | entinostat -0.019 | vorinostat -0.053 | citarinostat 0.03 | silmitasertib -0.008 | [5] 0.067 | [6] 0.043 | entospletinib 0.013
active: [3] -0.308

MIEF1 (UniProt Q9NQG6)
inactive: [1] -0.001 | [2] -0.14 | [3] -0.215 | [4] -0.034 | entinostat 0.056 | vorinostat 0.019 | citarinostat 0.073 | silmitasertib 0.006 | [5] 0.031 | [6] -0.01 | entospletinib 0.032

LARP1 (UniProt Q6PKG0)
inactive: [1] -0.064 | [2] 0.002 | [3] 0.051 | [4] -0.04 | entinostat 0.02 | vorinostat 0.043 | citarinostat -0.025 | silmitasertib 0.028 | [5] 0.113 | [6] -0.133 | entospletinib 0.028

MIF (UniProt P14174)
inactive: [1] -0.059 | [2] 0.092 | [3] 0.103 | [4] 0.048 | entinostat 0.099 | vorinostat -0.085 | citarinostat -0.013 | silmitasertib 0.036 | [5] -0.196 | [6] 0.063 | entospletinib 0.111
